Inconclusive results are not listed. Calls of active or inactive are those of the source. Calls come from the whole dose curve; as a rule, active = well fitted activation curve with a large enough effect in the signal ratio in the repeat runs, with a control signal flat (not every such curve was filed as active); inconclusive = weak or mixed curves; inactive = flat fitted curve, though single readings scatter; the % refers to the signal ratio.
assay: qHTS assay for small molecule activators of the heat shock response signaling pathway (AID 743210); details: HeLa HSE-bla reporter, beta-lactamase ratio, 5 h; series mostly up to 62.6 µM
From the text: U.S. Tox21 Program National Center for Advancing Translational Sciences [NCATS] NIH Chemical Genomics Center [NCGC] U.S. Environmental Protection Agency [EPA] National Institutes of Environmental Health Sciences [NIEHS] National Toxicology Program [NTP] U.S. Food and Drug Administration [FDA] Tox21 Assay Overview: Various chemicals, environmental and physiological stress conditions may lead to the activation of heat shock response/ unfolded protein response (HSR/UPR). There are three heat shock transcription factors (HSFs) (HSF-1, -2, and -4) mediating transcriptional regulation of the human HSR. To identify the compounds that activate HSR signaling, HSE-bla HeLa cell line (Invitrogen, Carlsbad, CA, USA) containing a beta-lactamase reporter gene under the control of the heat shock response elements was used to screen the Tox21 10K compound library.
Tox21 Assay Protocol Summary: The CellSensor HSE-bla HeLa cells (Invitrogen, Carlsbad, CA, USA) were dispensed at 1500 cells/6uL/well into 1536-well black wall/clear bottom plates using a Multidrop combi (Thermo Fisher Scientific, Waltham, MA) dispenser. After the assay plates were incubated at 37 C and 5% CO2 overnight, 23 nL of compounds dissolved in DMSO, positive controls or DMSO only was transferred to the assay plate by a Pintool station (Kalypsys, San Diego, CA). The plates were incubated at 37 C for 5 h. After 1 uL of LiveBLAzerTM B/G FRET substrate was added using a Flying Reagent Dispenser (Beckman Coulter, Indianapolis, IN, USA), the plates were incubated at room temperature for 2.5 h, and fluorescence intensity was measured by an Envision plate reader (PerkinElmer, Shelton, CT).

**Q.** Which outcome does the source give for `O=C1CCCN1` here?
**A.** Its outcome is “inactive”.

**Q.** Which outcome does the source give for `C=CC(N)=O` here?
**A.** The outcome was “inactive”.

**Q.** Which outcome does the source give for `O=NN1CCCC1` here?
**A.** The outcome was “inactive”.

**Q.** Which outcome does the source give for `C1CN2CCN1CC2` here?
**A.** The outcome was “inactive”.

**Q.** For `CC(C)OC(=O)Nc1ccccc1`, which outcome is on record?
**A.** The outcome was “inactive”.

**Q.** For `C[C@]12CC[C@H]3[C@@H](CC[C@@]45O[C@@H]4C(O)=C(C#N)C[C@]35C)[C@@H]1CC[C@@H]2O`, which outcome is on record?
**A.** The outcome was “inactive”.

**Q.** Which outcome does the source give for `NCC(O)c1ccc(O)cc1` (stereo not given) here?
**A.** The outcome was “inactive”.

**Q.** With `CCNc1nc(NC(C)C)nc(SC)n1` as the molecule, how does the outcome read?
**A.** Its outcome is “inactive”.

**Q.** For `CCCCCCCCCl`, which outcome is on record?
**A.** Its outcome is “inactive”.

**Q.** Which outcome does the source give for `Oc1ccccc1Cl` here?
**A.** The outcome was “inactive”.

**Q.** With `CC(C)OC(=O)Nc1cccc(Cl)c1` as the molecule, how does the outcome read?
**A.** Its outcome is “inactive”.

**Q.** With `O=c1n(Cl)c(=O)n(Cl)c(=O)n1Cl` as the molecule, how does the outcome read?
**A.** Its outcome is “inactive”.

**Q.** With `c1cc2c3c(cccc3c1)CC2` as the molecule, how does the outcome read?
**A.** The outcome was “inactive”.

**Q.** For `CCCCCCCCCCCC#N`, which outcome is on record?
**A.** Its outcome is “inactive”.

**Q.** For `C#CC(C)(C)NC(=O)c1cc(Cl)cc(Cl)c1`, which outcome is on record?
**A.** The outcome was “inactive”.

**Q.** With `Cc1cccc([N+](=O)[O-])c1` as the molecule, how does the outcome read?
**A.** Its outcome is “inactive”.

**Q.** For `CC(C)(Cl)Cl`, which outcome is on record?
**A.** The outcome was “inactive”.

**Q.** With `CCOP(OCC)OCC` as the molecule, how does the outcome read?
**A.** Its outcome is “inactive”.

**Q.** For `CCC[CH2][Sn]([Cl])([Cl])[Cl]`, which outcome is on record?
**A.** Its outcome is “inactive”.

**Q.** For `c1ccc2c(c1)oc1ccccc12`, which outcome is on record?
**A.** The outcome was “inactive”.

**Q.** With `COC(=O)c1ccccc1N` as the molecule, how does the outcome read?
**A.** The outcome was “inactive”.

**Q.** For `CN(C)[C@@H]1C(=O)C(C(N)=O)=C(O)[C@@]2(O)C(=O)C3=C(O)c4c(O)cccc4[C@@](C)(O)[C@H]3C[C@@H]12`, which outcome is on record?
**A.** The outcome was “inactive”.

**Q.** With `CCN(CC)c1ccccc1` as the molecule, how does the outcome read?
**A.** The outcome was “inactive”.

**Q.** For `CCCCN(CC)C(=O)SCCC`, which outcome is on record?
**A.** Its outcome is “inactive”.

**Q.** For `Cc1cc(-c2cc(C)c(N)c(C)c2)cc(C)c1N`, which outcome is on record?
**A.** Its outcome is “inactive”.

**Q.** Which outcome does the source give for `CN(N=O)c1ccccc1` here?
**A.** Its outcome is “inactive”.

**Q.** With `CN=C=S` as the molecule, how does the outcome read?
**A.** Its outcome is “inactive”.

**Q.** Which outcome does the source give for `O=S(=O)(c1ccc(O)cc1)c1ccc(O)cc1` here?
**A.** The outcome was “inactive”.

**Q.** For `CC(Br)C(=O)O` (stereo not given), which outcome is on record?
**A.** The outcome was “inactive”.

**Q.** With `CC1OC(C)OC(C)O1` (stereo not given) as the molecule, how does the outcome read?
**A.** The outcome was “inactive”.

**Q.** Which outcome does the source give for `O=NN1CCCCCCC1` here?
**A.** The outcome was “inactive”.

**Q.** With `CC(C)(C)OOC(=O)c1ccccc1` as the molecule, how does the outcome read?
**A.** Its outcome is “inactive”.

**Q.** For `CCCC1COC(Cn2cncn2)(c2ccc(Cl)cc2Cl)O1` (stereo not given), which outcome is on record?
**A.** Its outcome is “inactive”.

**Q.** For `CCCN(CCC)N=O`, which outcome is on record?
**A.** The outcome was “inactive”.

**Q.** Which outcome does the source give for `CC(C)C#N` here?
**A.** Its outcome is “inactive”.

**Q.** For `CCCN(CCC)c1c([N+](=O)[O-])cc(C(F)(F)F)cc1[N+](=O)[O-]`, which outcome is on record?
**A.** Its outcome is “inactive”.

**Q.** With `CCCCOC(=O)c1ccccc1C(=O)OCCCC` as the molecule, how does the outcome read?
**A.** The outcome was “inactive”.

**Q.** Which outcome does the source give for `O=c1ccc(=O)[nH][nH]1` here?
**A.** Its outcome is “inactive”.

**Q.** With `O=c1[nH]c(=O)[nH]c(=O)[nH]1` as the molecule, how does the outcome read?
**A.** Its outcome is “inactive”.

**Q.** For `O=[N+]([O-])c1ccc([As](=O)(O)O)cc1`, which outcome is on record?
**A.** Its outcome is “inactive”.
